Common to all, as to conditions: Compound concentration 20.0 uM, Protein concentration 2.0 uM, Result type QC Liability
In test [1] the target is Tyrosine-protein kinase ABL1 (Homo sapiens) (UniProt P00519).
Test [2] deals with Cyclin-dependent kinase 2 (Homo sapiens) (UniProt P24941).
The target of test [3] is Casein kinase I isoform delta (Homo sapiens) (UniProt P48730).
Test [4] concerns the target Glycogen synthase kinase-3 beta (Homo sapiens) (UniProt P49841).
The target in test [5] is Mitogen-activated protein kinase 1 (Homo sapiens) (UniProt P28482).
Test [6] concerns the target T1, Aurora kinase A (Homo sapiens) (UniProt O14965).
T1 sequence (whole entry): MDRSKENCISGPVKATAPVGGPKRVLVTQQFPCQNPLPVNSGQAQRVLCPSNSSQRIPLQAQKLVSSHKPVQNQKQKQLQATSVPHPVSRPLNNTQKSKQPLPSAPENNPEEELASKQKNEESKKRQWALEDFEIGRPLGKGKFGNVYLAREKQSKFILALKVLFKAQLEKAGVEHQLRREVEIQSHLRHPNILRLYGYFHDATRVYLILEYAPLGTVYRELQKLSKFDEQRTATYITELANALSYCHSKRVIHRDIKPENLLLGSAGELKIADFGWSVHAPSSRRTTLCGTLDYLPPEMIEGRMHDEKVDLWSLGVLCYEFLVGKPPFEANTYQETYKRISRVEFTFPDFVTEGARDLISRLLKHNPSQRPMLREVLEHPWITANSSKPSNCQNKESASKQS

Numbered stars: 1 amine (or outer) side, 2 acyl side, 3 side chain; on linkers, the order of the positions; unused ones are H or OH. Bridge positions count the residues as written; N and C are the ends. Square brackets hold non-standard residues; d marks the D form. Peptide text beside a SMILES is read from it. I, II: the chains in the order shown. Hexamethylenediamine = C(CCCN[*:2])CCN[*:1]; Dip = N[C@H](C(=O)O)C(c1ccccc1)c1ccccc1; Chg = N[C@H](C(=O)O)C1CCCCC1; NMeA = CN[C@@H](C)C(=O)O

Chain of Glycogen synthase kinase-3 beta (Homo sapiens) (P49841 whole entry, looked up): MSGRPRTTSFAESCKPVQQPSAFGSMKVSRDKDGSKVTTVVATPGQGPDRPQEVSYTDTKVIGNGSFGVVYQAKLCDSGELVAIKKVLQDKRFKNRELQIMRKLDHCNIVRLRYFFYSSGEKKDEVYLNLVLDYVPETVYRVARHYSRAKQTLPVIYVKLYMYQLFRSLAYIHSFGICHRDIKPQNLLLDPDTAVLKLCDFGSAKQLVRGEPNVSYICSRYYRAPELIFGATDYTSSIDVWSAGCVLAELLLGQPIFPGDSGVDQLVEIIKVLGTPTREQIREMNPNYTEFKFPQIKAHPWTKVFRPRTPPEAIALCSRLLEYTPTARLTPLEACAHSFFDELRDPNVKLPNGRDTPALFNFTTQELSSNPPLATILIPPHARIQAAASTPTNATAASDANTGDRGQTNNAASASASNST
Chain of Mitogen-activated protein kinase 1 (Homo sapiens) (P28482 whole entry): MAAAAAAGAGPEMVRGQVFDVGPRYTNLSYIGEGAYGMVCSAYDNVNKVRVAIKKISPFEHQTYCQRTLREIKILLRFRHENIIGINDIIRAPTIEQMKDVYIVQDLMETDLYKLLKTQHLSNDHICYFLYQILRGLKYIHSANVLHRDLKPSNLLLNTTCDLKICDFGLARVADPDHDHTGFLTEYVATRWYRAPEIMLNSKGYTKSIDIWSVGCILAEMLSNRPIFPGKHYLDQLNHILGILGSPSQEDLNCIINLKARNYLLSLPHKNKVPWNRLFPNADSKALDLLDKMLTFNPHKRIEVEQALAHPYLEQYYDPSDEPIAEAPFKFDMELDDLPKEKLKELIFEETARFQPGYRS
Chain of Casein kinase I isoform delta (Homo sapiens) (P48730 whole entry, looked up, canonical isoform): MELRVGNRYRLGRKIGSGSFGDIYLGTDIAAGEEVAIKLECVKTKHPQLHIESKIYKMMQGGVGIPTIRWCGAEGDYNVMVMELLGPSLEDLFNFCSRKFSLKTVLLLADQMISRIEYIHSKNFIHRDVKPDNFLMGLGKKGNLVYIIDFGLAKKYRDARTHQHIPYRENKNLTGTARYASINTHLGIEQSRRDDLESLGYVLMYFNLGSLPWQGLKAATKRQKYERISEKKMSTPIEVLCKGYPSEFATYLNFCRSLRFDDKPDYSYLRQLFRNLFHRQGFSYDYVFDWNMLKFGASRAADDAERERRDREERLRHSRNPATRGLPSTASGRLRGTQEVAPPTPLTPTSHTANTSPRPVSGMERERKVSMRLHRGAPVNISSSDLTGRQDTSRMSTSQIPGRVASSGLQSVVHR
Chain of Tyrosine-protein kinase ABL1 (Homo sapiens) (P00519 whole entry): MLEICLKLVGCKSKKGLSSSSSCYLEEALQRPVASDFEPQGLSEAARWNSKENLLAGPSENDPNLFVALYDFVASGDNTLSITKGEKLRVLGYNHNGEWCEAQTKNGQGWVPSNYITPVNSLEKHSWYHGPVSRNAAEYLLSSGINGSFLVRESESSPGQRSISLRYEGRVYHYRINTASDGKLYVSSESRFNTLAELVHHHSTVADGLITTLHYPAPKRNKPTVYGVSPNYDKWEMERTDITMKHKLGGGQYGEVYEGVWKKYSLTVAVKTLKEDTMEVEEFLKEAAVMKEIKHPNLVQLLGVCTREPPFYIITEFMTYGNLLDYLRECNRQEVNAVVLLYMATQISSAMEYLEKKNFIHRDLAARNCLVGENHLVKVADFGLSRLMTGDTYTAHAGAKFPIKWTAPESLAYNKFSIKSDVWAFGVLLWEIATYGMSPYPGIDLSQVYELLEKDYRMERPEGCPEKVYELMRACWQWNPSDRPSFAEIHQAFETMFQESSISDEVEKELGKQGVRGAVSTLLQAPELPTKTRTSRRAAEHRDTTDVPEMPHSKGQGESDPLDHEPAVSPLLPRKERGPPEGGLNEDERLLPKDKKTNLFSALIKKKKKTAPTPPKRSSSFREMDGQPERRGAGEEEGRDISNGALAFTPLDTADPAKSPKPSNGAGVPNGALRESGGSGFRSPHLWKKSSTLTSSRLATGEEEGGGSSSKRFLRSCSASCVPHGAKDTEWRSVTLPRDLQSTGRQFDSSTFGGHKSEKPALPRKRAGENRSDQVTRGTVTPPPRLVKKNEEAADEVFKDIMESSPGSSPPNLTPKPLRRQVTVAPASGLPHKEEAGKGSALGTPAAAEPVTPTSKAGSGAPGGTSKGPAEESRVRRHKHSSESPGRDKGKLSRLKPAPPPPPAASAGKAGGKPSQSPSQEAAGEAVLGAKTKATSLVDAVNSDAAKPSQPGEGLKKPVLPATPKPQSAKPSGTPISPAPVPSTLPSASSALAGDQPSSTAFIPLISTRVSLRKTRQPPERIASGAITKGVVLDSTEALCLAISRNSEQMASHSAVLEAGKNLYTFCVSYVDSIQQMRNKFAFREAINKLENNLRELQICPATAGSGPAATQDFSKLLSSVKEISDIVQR

A word on the ΔTm: it is the change in melting temperature against a reference sample. Take `CCc1ncnc(N2CCN(C(C)=O)CC2)c1C#Cc1ccc(N)nc1`: the shift in melting temperature (ΔTm) was 0.27 °C in test [1]; 0.16 °C in test [2]; 1.03 °C in test [3]; -0.12 °C in test [4]; 0.42 °C in test [5]; -0.14 °C in test [6].
For the molecule `C[C@H](CCOc1cccc(CC(=O)O)c1)N(Cc1cccc(C(F)(F)F)c1Cl)CC(c1ccccc1)c1ccccc1`, the ΔTm in test [1] was 0.51 °C; in test [2] it was 1.5 °C; in test [3], 0.57 °C; in test [4], -1.07 °C; in test [5] it was 0.41 °C; in test [6] it was -2.31 °C.
As for `O[C@]1(C(F)(F)F)CCCC[C@H]1Nc1ccc(F)cc1`, the ΔTm is 0.25 °C in test [1]; 1.15 °C in test [2]; 0.07 °C in test [3]; -0.77 °C in test [4]; 0.26 °C in test [5]; 0.42 °C in test [6].
As to `CN[C@@H](C)C(=O)N[C@H](C(=O)N1CCC[C@H]1C(=O)N[C@H](C(=O)NCCCCCCNC(=O)[C@@H](NC(=O)[C@@H]1CCCN1C(=O)[C@@H](NC(=O)[C@H](C)NC)C1CCCCC1)C(c1ccccc1)c1ccccc1)C(c1ccccc1)c1ccccc1)C1CCCCC1` (I: H-[NMeA][Chg]P[Dip] / II: H-[NMeA][Chg]P[Dip]; linker I:C-II:C via Hexamethylenediamine), the shift in melting temperature (ΔTm) in test [1] is -0.65 °C; in test [2], -1.8 °C; in test [3], -0.57 °C; in test [4], -0.94 °C; in test [5] it was -1.01 °C; in test [6], -1.85 °C.
Regarding `Cc1cc(C2CCCNC2)ccc1Nc1ncc(Br)c(NCc2cccc3c2C(C)(C)C(=O)N3)n1` (stereo unspecified), the ΔTm in test [1] is 1.52 °C; in test [2] it was 2.03 °C; in test [3] it was 0.34 °C; in test [4], 1.91 °C; in test [5], 2.1 °C; in test [6] it was 3.81 °C.
As for `COc1cc(C(N)=O)ccc1Nc1ncc2c(n1)N(CCC(C)C)[C@H](C)C(=O)N2C`, the shift in melting temperature (ΔTm) in test [1] is 1.42 °C; in test [2] it was -0.37 °C; in test [3] it was 0.51 °C; in test [4], 0.01 °C; in test [5] it was -6.61 °C; in test [6], -0.69 °C.
With `COc1ncc(-c2cc(-c3ncc(CN4C[C@@H](C)O[C@@H](C)C4)o3)c3cn[nH]c3c2)cc1NS(C)(=O)=O`, the thermal shift (ΔTm) in test [1] was 0.42 °C; in test [2] it was 0.2 °C; in test [3], 0.38 °C; in test [4], -0.36 °C; in test [5], 0.18 °C; in test [6], 1.26 °C.
For `C[C@@H]1COCCN1c1cc(=O)n2c(n1)N(Cc1cncc(Cl)c1)[C@H](C(F)(F)F)CC2`, the shift in melting temperature (ΔTm) in test [1] was 0.53 °C; in test [2] it was 0.54 °C; in test [3], 0.16 °C; in test [4], 0.4 °C; in test [5], 0.34 °C; in test [6] it was -0.23 °C.
For the molecule `Cc1c(-c2c(F)cc(C(N)=O)c3[nH]c4c(c23)CC[C@H](C(C)(C)O)C4)cccc1-n1c(=O)c2cccc(F)c2n(C)c1=O`, the ΔTm was 3.83 °C in test [1]; 0.48 °C in test [2]; 0.11 °C in test [3]; 0.79 °C in test [4]; -0.33 °C in test [5]; 10.9 °C in test [6].
In the case of `Cc1c(N2CCNCC2)nc2ccc(Br)cc2c1C(=O)NC[C@H](CCC(=O)O)c1ccccc1Cl`, the shift in melting temperature (ΔTm) in test [1] came out at 0.01 °C; in test [2], 0.4 °C; in test [3], 0.62 °C; in test [4], 0.03 °C; in test [5] it was 0.18 °C; in test [6], 0.41 °C.
Take `O=C1CN(c2ccccc2F)C(NCCN2CCOCC2)=C1c1nc2cc(Br)ccc2c(=O)[nH]1`: the ΔTm in test [1] worked out at 0.38 °C; in test [2] it was 0.68 °C; in test [3] it was 0.32 °C; in test [4] it was 0.31 °C; in test [5] it was 0.23 °C; in test [6], 0.17 °C.
On to `Nc1nccc(-c2c(-c3ccc(F)cc3)ncn2C2CCN(Cc3ccon3)CC2)n1`, for which the shift in melting temperature (ΔTm) in test [1] is 0.7 °C; in test [2] it was 0.23 °C; in test [3] it was 10.1 °C; in test [4], 6.87 °C; in test [5], 0.36 °C; in test [6], -0.88 °C.
For the molecule `Cc1nn(-c2ccccc2)c(Nc2ccccc2C(=O)O)c1-c1cc2nccnc2c(F)c1F`, the thermal shift (ΔTm) was -0.68 °C in test [1]; 0.56 °C in test [2]; 0.22 °C in test [3]; 1 °C in test [4]; 0.47 °C in test [5]; 0.69 °C in test [6].
For `O=C(O)CCCCN(CCc1ccccc1OCc1ccc(CCc2ccccc2)cc1)Cc1ccc(C(=O)O)cc1`, the ΔTm in test [1] was -0.26 °C; in test [2] it was 0.13 °C; in test [3] it was -0.05 °C; in test [4] it was -0.16 °C; in test [5] it was -0.08 °C; in test [6] it was -0.23 °C.
Turning to `Nc1ncc2c(n1)-c1c([nH]c3ccc(C4=CCOCC4)cc13)CCC2`, the ΔTm in test [1] is 0.44 °C; in test [2], 1.02 °C; in test [3], 2.29 °C; in test [4] it was 0.71 °C; in test [5], -0.03 °C; in test [6], 1.93 °C.
With `Cc1nc2ccccc2c(-c2ccc3c4c(ccnc24)CCO3)c1[C@H](OC(C)(C)C)C(=O)O`, the ΔTm in test [1] is -0.44 °C; in test [2] it was 0.2 °C; in test [3] it was 0.28 °C; in test [4], -0.88 °C; in test [5], 0.3 °C; in test [6], -0.03 °C.
As for `CNc1ncc2cc(-c3ccc(-c4cccc(C)n4)cc3Cl)c(=O)n(C[C@H]3OC[C@H](N)CO3)c2n1`, the ΔTm in test [1] was 5.88 °C; in test [2], 1.85 °C; in test [3], 1.07 °C; in test [4], 0.45 °C; in test [5], -0.4 °C; in test [6], 8.51 °C.
For the molecule `N#Cc1cccc(-c2c[nH]c3ncnc(N4CCOCC4)c23)c1`, the thermal shift (ΔTm) stood at 1.39 °C in test [1]; 1.88 °C in test [2]; 0.56 °C in test [3]; 4.32 °C in test [4]; 0.64 °C in test [5]; 4.35 °C in test [6].
Turning to `O=C(Cc1ccccc1)Nc1nnc(N2C[C@H]3C[C@@H]2CN3c2cccnn2)s1`, the ΔTm is 0.09 °C in test [1]; 0.52 °C in test [2]; -0.12 °C in test [3]; -0.33 °C in test [4]; 0.33 °C in test [5]; -0.14 °C in test [6].
Take `Cn1c(C(=O)N[C@@H](CO)c2ccc(C(=O)O)cc2)cc2cc(Cl)ccc21`: the ΔTm in test [1] is -0.2 °C; in test [2] it was 0.54 °C; in test [3] it was 0.58 °C; in test [4], 0.38 °C; in test [5] it was -0.04 °C; in test [6] it was 0.34 °C.
As for `N=C(N)NCCC[C@H](NC(=O)CC1(CC(=O)N2CCN(C(c3ccccc3)c3ccccc3)CC2)CCCC1)C(=O)NCc1ccccc1`, the ΔTm in test [1] was -0.53 °C; in test [2], -1.78 °C; in test [3], 0.02 °C; in test [4], -1.84 °C; in test [5], -0.93 °C; in test [6], -0.79 °C.
For `CN(C)[C@H]1CCN(c2cc(C(F)(F)F)c(C#N)c(Nc3cccc(CCC(=O)O)c3)n2)C1`, the ΔTm is -0.06 °C in test [1]; 0.28 °C in test [2]; 0.14 °C in test [3]; 0.08 °C in test [4]; 0.58 °C in test [5]; 0.51 °C in test [6].
With `COc1cc(N2CCN(C)CC2)ccc1Nc1ncc2c(n1)N(C)c1ccccc1C(=O)N2CC(F)(F)F`, the ΔTm in test [1] was 0.67 °C; in test [2], -0.65 °C; in test [3], 0.47 °C; in test [4] it was -0.83 °C; in test [5], 0.11 °C; in test [6] it was 0.18 °C.
On to `CCC(C)(C)CC[C@H](NC(=O)N1CCOCC1)C(=O)NC1(C#N)CCN(C)CC1`, for which the ΔTm in test [1] was -0.14 °C; in test [2], 0.95 °C; in test [3] it was 0.34 °C; in test [4], 0.11 °C; in test [5], 0.54 °C; in test [6], 0.69 °C.
As for `Cn1cc(-c2ccc(N(C(=O)NCc3ccccc3)[C@H]3CC[C@H](Nc4ccc(C#N)cn4)CC3)cc2)ccc1=O`, the ΔTm is 0.13 °C in test [1]; 0.7 °C in test [2]; 0.29 °C in test [3]; 0.01 °C in test [4]; -0.4 °C in test [5]; -0.15 °C in test [6].
Turning to `Cc1nn(C)c(COc2ccc(N3CCN(S(=O)(=O)N(C)C)CC3)cc2)c1-c1cccc2c(CCCOc3cccc4ccccc34)c(C(=O)O)n(CCN3CCOCC3)c12`, the thermal shift (ΔTm) in test [1] is 0.04 °C; in test [2], 0.39 °C; in test [3], -0.73 °C; in test [4], 0 °C; in test [5], -0.31 °C; in test [6], 0.6 °C.
